Test results as given in PubChem BioAssay AID493185 (National Center for Advancing Translational Sciences (NCATS), 2011).
Active and inactive are the calls of the source. Where a call stands in place of a potency, no number is given. Calls follow the shape of the dose curve; as a rule, active = well fitted activation curve with a large enough effect; inconclusive = small, poorly fitted or top-dose-only effect; inactive = no such curve, though single readings can be large or run the other way.

Test: Counterscreen for Identifying a Potential Treatment of Ataxia-Telangiectasia: Hit Validation
Method in brief: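 Without cells, compounds at up to 76.7 uM final were combined with premixed anti-pKAP1/anti-KAP1 AlphaLISA bead reagents, protease inhibitors and lysis buffer; signal read after 6 hr at 25C to flag assay-platform artifacts.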
Potency is read from the fitted curve at half-maximal effect.

In the case of `Oc1ccc(-c2nccc(-c3ccc(F)cc3)n2)cc1`, the Potency is reported as “inactive”.
For `Cc1cccc(NC(=O)/C(C#N)=C/c2ccc(F)cc2)n1`, the Potency was “inactive”.
For `O=C(c1cccc(F)c1)N1CCCC(C(=O)N2CCCCCC2)C1` (stereo unspecified), the Potency was “inactive”.
For `S=c1[nH]nc(Cn2c(-c3ccccn3)nc3ccccc32)n1-c1ccc2c(c1)OCCO2`, the Potency was “inactive”.
For `CS(=O)(=O)c1ccc(-c2csc(-c3cccnc3)n2)cc1`, the Potency was “inactive”.
For `COc1ccc(C2(C)CC(C)(C)Nc3ccccc32)cc1` (stereo unspecified), the Potency was “inactive”.
With `COc1cccc(OC)c1C(=O)NC(=O)Nc1c(C)cccc1C` the Potency was “inactive”.
With `COc1ccccc1C(=O)NC(=O)Nc1cccc(Cl)c1` the Potency was “inactive”.
In the case of `Cn1cc(S(=O)(=O)Nc2ccc(OC(F)(F)F)cc2)c(=O)n(C)c1=O`, the Potency is reported as “inactive”.
For `CCc1nnc2n1N=C(c1cccc([N+](=O)[O-])c1)CS2`, the Potency was “inactive”.
For `c1ccc(CSc2nnc(-c3ccco3)n2Cc2ccco2)cc1`, the Potency was “inactive”.
For `CCCCn1c2c(c(=N)c3ccccc31)CCC2`, the Potency was “inactive”.
In the case of `O=C1C2C3C=CC(CC3)C2C(=O)N1c1cccc(Br)c1` (stereo unspecified), the Potency is reported as “inactive”.
With `COc1ccc(-n2c(=S)[nH]c3ccccc3c2=S)cc1` the Potency was “inactive”.
In the case of `CCN(CC)S(=O)(=O)c1ccc(Cl)c(NC(=O)CCCCl)c1`, the Potency is reported as “inactive”.
For `O=C1NC(NS(=O)(=O)c2ccc(Cl)cc2)(C(F)(F)F)C(=O)N1CCc1ccccc1` (stereo unspecified), the Potency was “inactive”.
In the case of `COC(=O)Cn1ccc2cc(S(=O)(=O)N3CCCCC3)ccc21`, the Potency is reported as “inactive”.
With `NC(=O)c1cc2ccccc2o/c1=N/NC(=O)c1cccc(F)c1` the Potency was “inactive”.
For `CCN1CCN(CC(=O)Nc2ccc(C(C)=O)cc2)CC1`, the Potency was “inactive”.
In the case of `COc1cc(C(=O)NCCC(=O)NCCCN2CCCCC2)cc(OC)c1OC`, the Potency is reported as “inactive”.
With `CNC(=S)N(CCc1c(C)[nH]c2ccc(Cl)cc12)Cc1cccnc1` the Potency was “inactive”.
For `O=C1C(Cl)=C(Nc2ccc3cn[nH]c3c2)C(=O)c2ccccc21`, the Potency was “inactive”.
With `CCNC(=S)N(Cc1cc2cccc(C)c2[nH]c1=O)C1CCCC1` the Potency was “inactive”.
With `COc1ccc(CCNC2=NCCS2)cc1OC` the Potency was “inactive”.
With `Cc1ccccc1S(=O)(=O)Oc1ccc2ccc(O)cc2c1` the Potency was “inactive”.
With `COc1ccc(-c2csc(-c3ccc(O)cc3)n2)cc1` the Potency was “inactive”.
For `COC(=O)N/N=C/c1ccccc1OCCOc1ccc(OC)cc1`, the Potency was “inactive”.
For `CCc1ccc(NC(=O)CNCc2ccc(OC)c(OC)c2)cc1`, the Potency was “inactive”.
In the case of `COCCCNC(=O)c1c[nH]c2ccc(S(=O)(=O)N(C)c3ccccc3C)cc2c1=O`, the Potency is reported as “inactive”.
In the case of `CN(CCc1ccccn1)C(=O)c1cc(COc2ccc(F)cc2F)on1`, the Potency is reported as “inactive”.
In the case of `CCOC(=O)c1[nH]c(COC(=O)c2ccccc2NC(=O)c2ccco2)c(C(=O)OCC)c1C`, the Potency is reported as “inactive”.
For `Cc1ccc(C(C)C)c(OCCN2CCc3ccccc3C2)c1`, the Potency was “inactive”.
With `CC(O)[C@H]1CNC(=O)C(=O)N1CC1(c2ccccc2)CC1` (stereo partly specified) the Potency was “inactive”.
For `Cc1ccc(NC(=O)Nc2cccnc2)cc1NC(=O)Nc1cccnc1`, the Potency was “inactive”.
With `CC(C)(C)n1nc2c(c1NC(=O)C1CC(=O)N(c3ccc(Cl)cc3)C1)CS(=O)(=O)C2` (stereo unspecified) the Potency was “inactive”.
For `COc1ccc(/C=N/Nc2nc(=O)[nH]nc2C)cc1OC`, the Potency was “inactive”.
In the case of `COC(=O)Cc1ccc(NC(=S)NCCSc2ccc(Cl)cc2)cc1`, the Potency is reported as “inactive”.
With `Cc1nn(-c2ccccc2)c2nc(C(Cl)(Cl)Cl)[nH]c(=O)c12` the Potency was “inactive”.
With `CCOC(=O)c1cccc(N2C(=O)C3C4C=CC(CC4)C3C2=O)c1` (stereo unspecified) the Potency was “inactive”.
With `CNC(=S)N(CCO)Cc1cc2cc3c(cc2[nH]c1=O)OCCO3` the Potency was “inactive”.
With `O=C(C(c1ccccc1)c1ccccc1)N1CC[C@@]2(O)CCCC[C@H]2C1` the Potency was “inactive”.
For `Cc1nn(C)c(Cl)c1CN1CCN(C2CCCC2)C(CCO)C1` (stereo unspecified), the Potency was “inactive”.
In the case of `O=[N+]([O-])c1ccc(F)cc1F`, the Potency is reported as “inactive”.
In the case of `COc1cccc(CN(C)CC(=O)NCc2ccc(F)cc2)c1OC`, the Potency is reported as “inactive”.
With `Cc1oc2ccc(OCc3ccc(Br)cc3)cc2c1C(=O)O` the Potency was “inactive”.
In the case of `OC1(CC#CCN2CCCCC2)c2ccccc2-c2ccccc21`, the Potency is reported as “inactive”.
In the case of `CN(C)c1ccc2nc3ccc(=[N+](C)C)cc-3sc2c1`, the Potency is reported as 11.6 µM (active).
For `COc1ccc(C(CNC(=O)C(Cc2ccccc2)NC(N)=O)N(C)C)cc1` (stereo unspecified), the Potency was “inactive”.
For `CCn1c2ccccc2c2c3ncc4cccn4c3ccc21`, the Potency was 41.2 µM (active).
In the case of `Cc1oc2c(c(C)cc3oc(=O)c(CC(=O)NCC(=O)NCC(=O)O)c(C)c32)c1C`, the Potency is reported as “inactive”.
With `CN1C[C@@H]2C(c3ccccc3)C3(c4ccccc4)CC2(C3)[C@H]1c1ccccc1` (stereo partly specified) the Potency was “inactive”.
